The text below walks through data of PubChem BioAssay (NCATS).

Values joined by “and” are separate entries in the source; they are usually repeats but may differ in a detail not shown here. Identical values can stand only once. Results filed as inconclusive are left out. Some structures have more than one record in an assay (separate samples or runs), and their calls can disagree. Active and inactive are the calls of the source. Unless noted, the call rests on the fitted dose curve; in most records, active means well fitted curve in the direction sought with a large enough effect; inconclusive means small, poorly fitted or top-dose-only effect, or another doubt; inactive means no such curve, though single readings can be large; an effect the other way counts as inactive or inconclusive.

The target of test [1] is Cytochrome P450 2C19 (Homo sapiens) (UniProt P33261). In words: qHTS Assay for Inhibitors and Substrates of Cytochrome P450 2C19 (AID 899). Further: nearly all actives have a fitted effect of over 60% in size. Further: potency means the concentration at half of the fitted maximal effect. The procedure, abridged: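 Human CYP2C19 (5nM) with Luciferin-H EGE at 10uM (its KM) in 50mM KPO4 was preincubated with compound for 10 min at 37C. NADPH regeneration started a 60 min 37C reaction. Luciferin was read by luminescence, normalized to 57uM ketoconazole.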
Background: Quantitative high-throughput screening tests each substance at several concentrations.

Test [2] can be described thus: qHTS Assay for Identification of Small Molecule Agonists for Thrombopoietin (TPO) Signaling Pathway (AID 917). Summed up: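 IL-3-dependent murine pro-B Ba/F3 cells, stably transfected with human TPO receptor and GpIIb-promoter luciferase, are incubated 24 hrs at 37 C with test compound and 26 pM TPO; luciferase signal is read after 10 min at room temperature.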
Test [3] deals with Muscarinic acetylcholine receptor M1 (Rattus norvegicus) (UniProt P08482). Briefly: qHTS Assay for Antagonists of Acetylcholine Muscarinic M1 Receptor: Kinetic Measurement of Intracellular Calcium Response (AID 943). Further: series mostly up to about 35 µM; nearly all actives have a fitted effect of over 75% in size. The procedure, abridged:
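CHO cells expressing rat M1 receptor, Fluo-4 loaded, preincubated 10 min with compound, then stimulated with EC80 carbachol (100 nM final). Kinetic calcium fluorescence over 4 min; response taken as peak over basal signal.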

In test [4] the target is Pyruvate kinase (Leishmania mexicana) (UniProt Q27686). Briefly: qHTS Validation Assay for Inhibitors of Leishmania Mexicana Pyruvate Kinase (AID 945). Summed up:
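Compounds are tested as eight-point concentration series. Reactions contain 0.2 nM LmPYK E451W, 0.5 mM PEP, 0.1 mM ADP, 7 mM MgCl2 and 50 mM KCl at pH 7.2, run 1 h at room temperature, then read by PKLight luminescence.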

In test [5] the target is Pyruvate kinase PKM (Homo sapiens) (UniProt P14618). In words: qHTS Assay for Activators of Human Muscle Pyruvate Kinase (AID 954; active means well fitted curve in the direction sought with a large enough effect, not every such curve was filed as active). Summed up:
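Enzyme was run at intermediate activity so both inhibitors and activators could be detected. ATP formed from ADP and PEP by 0.1 nM human PKM2 during a 1 h room-temperature incubation was quantified by coupled luciferase luminescence.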

Test [6] in a line: Confirmation and Secondary Assay for Modulators of Hemoglobin Beta Chain Splicing at IVS2 654 locus (AID 910).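 Further: per-well total GFP intensity by laser scanning cytometry after 2-day treatment.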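 Further: potency means the concentration at half of the fitted maximal effect; potency of activators that raise GFP signal by restoring correct splicing.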 The procedure, abridged: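 HeLa cells stably carrying EGFP interrupted by mutant beta-globin IVS2-654 intron (CMV-driven) were treated with compound for 2 days at 37C; corrected splicing was scored as total peak GFP intensity per well (488 nm excitation, 500-520 nm emission).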

The nature of test [7]: Cell Viability - LYMP2-001 (AID 921).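 Further: cells exposed to compound for 24 h at 37 °C; nearly all actives have a fitted effect of over 70% in size.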 Further: potency means the concentration at half of the fitted maximal effect. The procedure, abridged:
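A lymphoblastoid cell line of human origin was treated with library compounds across a concentration series for 24 hours, and viable cell number was estimated from ATP-driven luciferase light output. Hill modeling gave AC50.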

A short description of test [8]: Confirmation and Secondary Assay for Modulators of Hemoglobin Beta Chain Splicing at IVS2 705 locus (AID 930).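 Further: GFP fluorescence per well restored by corrected splicing of the IVS2-705 intron in EGFP.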 Further: potency means the concentration at half of the fitted maximal effect.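 On activation: HeLa cells stably expressing the EGFP-705 splicing reporter; series mostly up to about 46 µM.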 Summed up:
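Fluorescence gain (488 nm laser, 500-520 nm PMT) reflects restored correct splicing of a mutant IVS2-705 intron inside EGFP in stably transfected HeLa cells after 2-day compound treatment.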

Test [9] in a line: MultiTox-Fluor Cytotoxicity Assay - LYMP1-001 - Dead Cells (AID 946). The procedure, abridged:
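In this qHTS, 15 uM tetraoctylammonium bromide defined 100% and DMSO defined basal activity. Lymphoblastoid cells (LYMP1-001, 2500 per well) received compound for 16 hr at 37 C before a fluorogenic dead-cell substrate readout at 485/520 nm.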

The nature of test [10]: MultiTox-Fluor Cytotoxicity Assay - LYMP1-001 - Live Cells (AID 947).
Test [11] can be described thus: Cell Viability - LYMP1-002 - Assay at 16 hr (AID 948). The procedure, abridged:
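In this qHTS, lymphoblastoid LYMP1-002 cells (human) receive compounds for 16 hr at 37 C. Viability is taken from CellTiter-Glo ATP luminescence, and AC50 derives from standard Hill fits.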

A short description of test [12]: MultiTox-Fluor Cytotoxicity Assay - LYMP1-002 - Live Cells (AID 955).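 Further: cells exposed to compound for 16 hours.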 The procedure, abridged: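 Human lymphoblastoid LYMP1-002 cells, 2500/well, treated 16 h at 37 C in complete medium. Live-cell protease activity via GF-AFC fluorescence (Ex/Em 405/510) after 60 min reagent incubation; AC50 from Hill fits.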
A short description of test [13]: MultiTox-Fluor Cytotoxicity Assay - LYMP1-002 - Dead Cells (AID 960).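 Further: cells exposed to compound for 16 h at 37 °C; nearly all actives have a fitted effect of over 60% in size.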 The procedure, abridged: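 Human lymphoblastoid LYMP1-002 cells, 2500/well, treated 16 h at 37 C; dead-cell protease cleavage of bis-AAF-R110 read by fluorescence (485/520); normalized to DMSO and 15 uM tetraoctylammonium bromide; AC50 from Hill fit.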
Test [14] can be described thus: MultiTox-Fluor Cytotoxicity Assay - LYMP1-003 - Dead Cells (AID 961).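 Further: cells exposed to compound for 16 h at 37 °C; nearly all actives have a fitted effect of over 70% in size.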 The procedure, abridged:
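Acute toxicity is scored as increased dead-cell protease activity in human lymphoblastoid LYMP1-003 cells after 16 h compound exposure in complete culture medium. Activity is normalized to DMSO basal and 15 uM tetraoctylammonium bromide as full response.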

Test [15] is described as follows: MultiTox-Fluor Cytotoxicity Assay - LYMP1-003 - Live Cells (AID 962).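 Further: cells exposed to compound for 16 hours at 37 °C; cytotoxic hits lower the live-cell protease signal.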 The procedure, abridged: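 LYMP1-003 lymphoblastoid cells, 2500/well in complete medium, treated 16 h at 37 C; live-cell protease cleavage of GF-AFC read by fluorescence (Ex/Em 405/510) after 60 min reagent; AC50 from Hill fits of concentration-response.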
Test [16] is described as follows: Cell Viability - LYMP1-003 - Assay at 24 hr (AID 963). Summed up:
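Human lymphoblastoid LYMP1-003 cells, 2500/well, treated 24 h at 37 C in complete medium. Viability read as intracellular ATP by CellTiter-Glo luminescence after 30 min at room temperature; AC50 from Hill-equation fits of qHTS concentration-response.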

Test [17] is described as follows: Cell Viability - LYMP1-003 - Assay at 40 hr (AID 964). Further: nearly all actives have a fitted effect of over 60% in size. Further: potency means the concentration at half of the fitted maximal effect. Summed up:
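LYMP1-003 human lymphoblastoid cells, 2500/well, preincubated 5 h at 37 C, then treated with compound for 40 h at 37 C. Intracellular ATP read by CellTiter-Glo luminescence after 30 min at room temperature; AC50 from Hill-equation fits.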

Test [18] is described as follows: qHTS Assay for Identification of Small Molecule Agonists for Hypoxia Response Element Signaling Pathway (AID 914; active means well fitted activation curve with a large enough effect in the signal ratio, with a control signal flat, not every such curve was filed as active; the % refers to the signal ratio; further: potency means the concentration at half of the fitted maximal effect). The following applies: ME-180 (cervical carcinoma) HRE-bla reporter, beta-lactamase ratio, CoCl2, 17 h; activation: stronger effect = higher value. Summed up: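 A beta-lactamase reporter under hypoxia response element control in ME-180 cells served as the system. Compound titrations plus EC50 CoCl2 ran 17 h at 37 degrees Celsius; AC50 values were fitted from %Activity.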

Chain of Cytochrome P450 2C19 (Homo sapiens) (P33261 whole entry, looked up): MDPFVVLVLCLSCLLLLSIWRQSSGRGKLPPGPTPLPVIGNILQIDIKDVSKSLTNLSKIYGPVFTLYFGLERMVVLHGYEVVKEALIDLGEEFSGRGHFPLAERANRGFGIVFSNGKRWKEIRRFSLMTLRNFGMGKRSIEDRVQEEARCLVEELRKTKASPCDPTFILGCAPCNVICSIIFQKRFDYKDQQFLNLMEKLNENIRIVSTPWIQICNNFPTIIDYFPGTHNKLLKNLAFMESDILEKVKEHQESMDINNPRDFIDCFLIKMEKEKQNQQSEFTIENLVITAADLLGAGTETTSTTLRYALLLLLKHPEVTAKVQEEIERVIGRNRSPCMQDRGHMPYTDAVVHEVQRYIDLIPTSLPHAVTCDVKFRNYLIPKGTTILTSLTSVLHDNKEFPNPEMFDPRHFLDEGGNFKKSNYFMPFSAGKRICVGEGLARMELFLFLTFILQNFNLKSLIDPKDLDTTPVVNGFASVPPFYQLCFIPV
Chain of Pyruvate kinase PKM (Homo sapiens) (P14618 whole entry, looked up): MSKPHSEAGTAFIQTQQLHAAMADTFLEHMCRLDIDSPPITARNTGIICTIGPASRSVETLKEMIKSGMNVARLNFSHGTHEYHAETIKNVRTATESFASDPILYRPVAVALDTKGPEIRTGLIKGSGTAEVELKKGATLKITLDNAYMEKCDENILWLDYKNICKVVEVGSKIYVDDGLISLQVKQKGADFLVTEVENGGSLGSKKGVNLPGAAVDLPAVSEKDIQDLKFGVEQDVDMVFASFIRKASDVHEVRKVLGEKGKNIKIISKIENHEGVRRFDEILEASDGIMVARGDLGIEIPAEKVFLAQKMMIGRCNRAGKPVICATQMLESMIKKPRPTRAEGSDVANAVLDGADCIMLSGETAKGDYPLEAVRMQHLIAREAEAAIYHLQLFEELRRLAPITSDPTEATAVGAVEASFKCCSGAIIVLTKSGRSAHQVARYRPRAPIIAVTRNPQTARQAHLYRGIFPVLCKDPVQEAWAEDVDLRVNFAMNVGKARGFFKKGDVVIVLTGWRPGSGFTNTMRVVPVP
Chain of Pyruvate kinase (Leishmania mexicana) (Q27686 2-499 E452W): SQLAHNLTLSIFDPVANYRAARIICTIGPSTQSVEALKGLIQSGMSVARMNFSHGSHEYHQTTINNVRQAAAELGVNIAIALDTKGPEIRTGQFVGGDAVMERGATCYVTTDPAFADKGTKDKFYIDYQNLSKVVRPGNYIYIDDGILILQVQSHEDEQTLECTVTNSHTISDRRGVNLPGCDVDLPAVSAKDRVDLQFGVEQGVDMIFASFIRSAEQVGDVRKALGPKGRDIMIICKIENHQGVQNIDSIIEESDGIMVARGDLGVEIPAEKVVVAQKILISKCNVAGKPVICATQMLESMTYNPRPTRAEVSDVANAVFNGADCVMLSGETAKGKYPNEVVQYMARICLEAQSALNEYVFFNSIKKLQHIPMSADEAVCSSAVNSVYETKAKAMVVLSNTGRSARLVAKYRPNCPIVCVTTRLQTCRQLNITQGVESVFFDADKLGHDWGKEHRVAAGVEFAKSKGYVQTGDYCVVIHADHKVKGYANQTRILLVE
Chain of Muscarinic acetylcholine receptor M1 (Rattus norvegicus) (P08482 whole entry, looked up): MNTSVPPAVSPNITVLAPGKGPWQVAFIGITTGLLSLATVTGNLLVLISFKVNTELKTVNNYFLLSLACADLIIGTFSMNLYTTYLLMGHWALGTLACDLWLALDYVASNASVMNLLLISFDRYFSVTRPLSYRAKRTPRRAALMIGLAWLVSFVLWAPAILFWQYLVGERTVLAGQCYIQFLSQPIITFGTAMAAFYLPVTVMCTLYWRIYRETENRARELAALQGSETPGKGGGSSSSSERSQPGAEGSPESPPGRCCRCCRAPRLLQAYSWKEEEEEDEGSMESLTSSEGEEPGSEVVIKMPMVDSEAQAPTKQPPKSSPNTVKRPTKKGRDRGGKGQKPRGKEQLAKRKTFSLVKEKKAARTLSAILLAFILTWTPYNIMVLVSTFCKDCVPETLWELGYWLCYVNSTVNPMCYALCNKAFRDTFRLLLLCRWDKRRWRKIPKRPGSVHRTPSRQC

Consider `C1COC(NC(C2CC2)C2CC2)=N1`, for which the Potency result in [1] and in test [3] was “inactive” in each case. Besides, the call in test [2], in [4] and in test [5] was inactive.

`CCOC(=O)C1=C[C@@]2(CC)CCCN3CCc4c(n1c1ccccc41)[C@H]32`: in test [1], the Potency entry was “inactive”. In addition, the result in [2], in test [4] and in test [5] was inactive.

For `CC(=O)Oc1ccccc1C(=O)O`, the Potency entry in test [1], in test [6], in [7], in test [8] and in test [17] was “inactive” in each case. Besides, the molecule was classed as inactive in test [2], in test [4], in [9], in test [10], in [11] and in test [5]. Moreover, the outcome in test [12], in test [13], in [14], in test [15] and in [16] was inactive.

Consider `Clc1cccc(Cl)c1NC1=NCCN1`, for which, in test [1], the Potency was 5.01 µM (active). For the same molecule, the molecule was classed as inactive in test [2], in [4] and in test [5].

For the molecule `Cn1cnc([N+](=O)[O-])c1Sc1ncnc2nc[nH]c12`, the Potency in test [6] was 1.58 µM (active); in test [7], 39.8 µM (active); in [8] it was “inactive and 2.51 µM (active)”; in test [17], 2.51 µM (active). Moreover, the molecule was called inactive in test [2], in [4], in test [9], in [10], in test [11] and in test [5]. The call in test [12], in test [13], in [14] and in test [15] was inactive.

`O=c1[nH]cnc2[nH]ncc12`: the Potency entry in test [1], in test [6], in test [7], in [8] and in test [17] was “inactive” throughout. Further, the result in test [2], in test [4], in [9], in test [10], in test [11] and in test [5] was inactive. Further, the result in [12], in test [13], in test [14], in test [15] and in test [16] was inactive.

For `CCOC(=O)N1CCC(=C2c3ccc(Cl)cc3CCc3cccnc32)CC1`, the Potency result in test [6] and in test [8] was “inactive” each time. For the same molecule, the Potency in [18] was 15.8 µM (active). In addition, the call in test [4] and in test [5] was inactive.

On to `Cc1ccc(N(CC2=NCCN2)c2cccc(O)c2)cc1`, for which the Potency result in test [6] and in [8] was “inactive” throughout. Besides, the call in test [2], in test [4] and in test [5] was inactive.

Turning to `NC(N)=NC(=O)c1nc(Cl)c(N)nc1N`, the Potency entry in test [6], in [8] and in test [17] was “inactive” throughout. For the same molecule, the call in test [2], in [4], in [9], in test [10], in [11] and in test [5] was inactive. The outcome in [12], in test [13], in test [14], in test [15] and in test [16] was inactive.

Take `O=NN(CCCl)C(=O)NCCCl`: the Potency result in test [6] and in [8] was “inactive” each time. Moreover, the molecule was classed as inactive in test [2], in test [4] and in test [5].

Regarding `N=c1nc(N2CCCCC2)cc(N)n1O`, the Potency entry in [1], in test [6], in test [8] and in [3] was “inactive” in each case. Also, the call in test [2], in test [4] and in test [5] was inactive.

Turning to `CCCC(CCC)C(=O)O`, the Potency entry in [6], in test [7], in test [8] and in [17] was “inactive” throughout. For the same molecule, the call in test [2], in test [4], in [9], in [11], in test [5] and in test [12] was inactive. Further, the molecule was classed as inactive in [14], in test [15] and in test [16].

On to `CC(C)(Sc1ccc(CCN(CCCCC2CCCCC2)C(=O)NC2CCCCC2)cc1)C(=O)O`, for which the Potency entry in test [1] and in test [3] was “inactive” throughout. Further, the molecule was classed as inactive in test [2], in [4] and in test [5].

On to `NC(=O)c1cnccn1`, for which the Potency result in test [1], in test [6], in [7], in test [8] and in [17] was “inactive” throughout. In addition, the outcome in test [2], in test [4], in test [9], in [10], in test [11] and in test [5] was inactive. Besides, the result in test [12], in test [13], in [14], in [15] and in [16] was inactive.
